Among all 5,500 compounds or so, about 2,000 (36%) were called active. Not shown: some 18% with an inconclusive outcome. No stated cut-off is given here; in the data, active means normalized growth mostly below about 0.91 (no sharp cut-off); inconclusive means no clear call, values can overlap the other calls; inactive means mostly above about 0.92. The list shows a part of the results.
Assay: chemical genetic growth profiling, strain panel (AID 1159580);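 further: tested at 20 µM; growth read once vehicle control cultures reached saturation at 30 °C; 1 = growth at the plate median or of vehicle wells; lower values mean less growth of the strain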
Conditions: growth OD
[1] = S. cerevisiae deletion strains, locus YDL101C, strain DUN1, hits give low values
[2] = S. cerevisiae deletion strains, locus YHR030C, strain SLT2, hits give low values

Measured: normalized growth

N=C(N)SCc1nc(-c2ccc(Cl)cc2)no1
inactive: S. cerevisiae deletion strains, locus YAR019C, strain CDC15, hits give low values 0.979 | S. cerevisiae deletion strains, locus YBL105C, strain PKC1, hits give low values 0.985 | S. cerevisiae deletion strains, locus YBR135W, strain CKS1, hits give low values 0.981 | S. cerevisiae deletion strains, locus YBR136W, strain MEC1, hits give low values 0.984 | S. cerevisiae deletion strains, locus YBR160W, strain CDC28, hits give low values 0.984 | S. cerevisiae deletion strains, locus YDL017W, strain CDC7, hits give low values 0.977 | S. cerevisiae deletion strains, locus YDL028C, strain MPS1, hits give low values 0.977 | [1] 0.99 | S. cerevisiae deletion strains, locus YDL108W, strain KIN28, hits give low values 0.976 | S. cerevisiae deletion strains, locus YDL132W, strain cdc53, hits give low values 0.99 | S. cerevisiae deletion strains, locus YDL214C, strain PRR2, hits give low values 0.975 | S. cerevisiae deletion strains, locus YDR052C, strain DBF4, hits give low values 0.99 | S. cerevisiae deletion strains, locus YDR054C, strain cdc34, hits give low values 0.978 | S. cerevisiae deletion strains, locus YDR226W, strain ADK1, hits give low values 0.978 | S. cerevisiae deletion strains, locus YDR477W, strain SNF1, hits give low values 0.977 | S. cerevisiae deletion strains, locus YER123W, strain YCK3, hits give low values 0.989 | S. cerevisiae deletion strains, locus YER133W, strain GLC7, hits give low values 0.986 | S. cerevisiae deletion strains, locus YFL009W, strain cdc4, hits give low values 0.983 | S. cerevisiae deletion strains, locus YFL029C, strain CAK1, hits give low values 0.978 | S. cerevisiae deletion strains, locus YFR003C, strain YPI1, hits give low values 0.982 | S. cerevisiae deletion strains, locus YFR019W, strain FAB1, hits give low values 0.973 | S. cerevisiae deletion strains, locus YFR028C, strain CDC14, hits give low values 0.986 | S. cerevisiae deletion strains, locus YGR040W, strain KSS1, hits give low values 0.98 | S. cerevisiae deletion strains, locus YGR052W, strain FMP48, hits give low values 1.03 | S. cerevisiae deletion strains, locus YGR092W, strain DBF2, hits give low values 0.987 | [2] 0.949 | S. cerevisiae deletion strains, locus YHR079C, strain IRE1, hits give low values 0.96 | S. cerevisiae deletion strains, locus YHR082C, strain KSP1, hits give low values 1.06 | S. cerevisiae deletion strains, locus YHR205W, strain SCH9, hits give low values 0.828 | S. cerevisiae deletion strains, locus YIL147C, strain SLN1, hits give low values 0.985 | S. cerevisiae deletion strains, locus YJL095W, strain BCK1, hits give low values 1.01 | S. cerevisiae deletion strains, locus YJL128C, strain PBS2, hits give low values 0.929 | S. cerevisiae deletion strains, locus YJL157C, strain FAR1, hits give low values 0.974 | S. cerevisiae deletion strains, locus YJR016C, strain ILV3, hits give low values 0.987 | S. cerevisiae deletion strains, locus YJR066W, strain TOR1 (second series), hits give low values 0.981 | S. cerevisiae deletion strains, locus YJR066W, strain TOR1, hits give low values 1.11 | S. cerevisiae deletion strains, locus YKL048C, strain ELM1, hits give low values 0.982 | S. cerevisiae deletion strains, locus YKL067W, strain YNK1, hits give low values 0.984 | S. cerevisiae deletion strains, locus YKL101W, strain HSL1, hits give low values 0.992 | S. cerevisiae deletion strains, locus YKL193C, strain SDS22, hits give low values 0.985 | S. cerevisiae deletion strains, locus YKL203C, strain TOR2, hits give low values 1.05 | S. cerevisiae deletion strains, locus YLR113W, strain HOG1, hits give low values 0.989 | S. cerevisiae deletion strains, locus YLR133W, strain CKI1, hits give low values 0.98 | S. cerevisiae deletion strains, locus YLR403W, strain SFP1, hits give low values 0.911 | S. cerevisiae deletion strains, locus YML070W, strain DAK1, hits give low values 0.996 | S. cerevisiae deletion strains, locus YMR001C, strain CDC5, hits give low values 0.981 | S. cerevisiae deletion strains, locus YMR205C, strain PFK2 (second series), hits give low values 0.981 | S. cerevisiae deletion strains, locus YMR277W, strain FCP1, hits give low values 0.985 | S. cerevisiae deletion strains, locus YNL006W, strain LST8, hits give low values 0.981 | S. cerevisiae deletion strains, locus YNL020C, strain ARK1, hits give low values 0.986 | S. cerevisiae deletion strains, locus YNL161W, strain CBK1, hits give low values 0.983 | S. cerevisiae deletion strains, locus YNL183C, strain NPR1, hits give low values 1.1 | S. cerevisiae deletion strains, locus YNL207W, strain RIO2, hits give low values 0.978 | S. cerevisiae deletion strains, locus YNL222W, strain SSU72, hits give low values 0.984 | S. cerevisiae deletion strains, locus YNL307C, strain MCK1 (second series), hits give low values 0.983 | S. cerevisiae deletion strains, locus YOL078W, strain AVO1, hits give low values 0.981 | S. cerevisiae deletion strains, locus YOL136C, strain PFK27, hits give low values 0.97 | S. cerevisiae deletion strains, locus YOR061W, strain CKA2, hits give low values 0.986 | S. cerevisiae deletion strains, locus YOR119C, strain RIO1, hits give low values 1.05 | S. cerevisiae deletion strains, locus YOR231W, strain MKK1, hits give low values 1.03 | S. cerevisiae deletion strains, locus YOR329C, strain SCD5, hits give low values 0.982 | S. cerevisiae deletion strains, locus YPL031C, strain PHO85, hits give low values 0.964 | S. cerevisiae deletion strains, locus YPL153C, strain RAD53, hits give low values 0.964 | S. cerevisiae deletion strains, locus YPL204W, strain HRR25, hits give low values 0.953 | S. cerevisiae deletion strains, locus YPL209C, strain IPL1, hits give low values 0.986 | S. cerevisiae deletion strains, locus YPL256C, strain CLN2, hits give low values 0.925 | S. cerevisiae deletion strains, locus YPR025C, strain CCL1, hits give low values 0.987 | S. cerevisiae deletion strains, locus YPR106W, strain ISR1, hits give low values 0.978 | S. cerevisiae deletion strains, locus YPR111W, strain DBF20, hits give low values 0.981 | S. cerevisiae deletion strains, strain NNK1, hits give low values 0.992 | S. cerevisiae deletion strains, strain TSCII, hits give low values 0.983

c1ccc(CSC2=NCCCN2)cc1
inactive: S. cerevisiae deletion strains, locus YAL013W, strain DEP1, hits give low values 1 | S. cerevisiae deletion strains, locus YBR229C, strain ROT2, hits give low values 0.993 | [1] 1.01 | S. cerevisiae deletion strains, locus YDR150W, strain NUM1, hits give low values 0.977 | S. cerevisiae deletion strains, locus YEL061C, strain CIN8, hits give low values 1.02 | S. cerevisiae deletion strains, locus YGR078C, strain PAC10, hits give low values 1.01 | S. cerevisiae deletion strains, locus YGR229C, strain SMI1, hits give low values 1 | [2] 1.03 | S. cerevisiae deletion strains, locus YHR087W, strain rtc3, hits give low values 1.01 | S. cerevisiae deletion strains, locus YJR043C, strain POL32, hits give low values 1.01 | S. cerevisiae deletion strains, locus YJR075W, strain HOC1, hits give low values 0.997 | S. cerevisiae deletion strains, locus YKL190W, strain CNB1, hits give low values 1 | S. cerevisiae deletion strains, locus YLR039C, strain RIC1, hits give low values 0.993 | S. cerevisiae deletion strains, locus YLR058C, strain SHM2 (second series), hits give low values 1.01 | S. cerevisiae deletion strains, locus YLR085C, strain ARP6, hits give low values 1.04 | S. cerevisiae deletion strains, locus YLR262C, strain YPT6, hits give low values 1.01 | S. cerevisiae deletion strains, locus YML094W, strain GIM5, hits give low values 1 | S. cerevisiae deletion strains, locus YMR219W, strain ESC1, hits give low values 1.01 | S. cerevisiae deletion strains, locus YMR307W, strain GAS1, hits give low values 1 | S. cerevisiae deletion strains, locus YNL128W, strain TEP1, hits give low values 1.02 | S. cerevisiae deletion strains, locus YNL153C, strain GIM3, hits give low values 0.996 | S. cerevisiae deletion strains, locus YNL298W, strain CLA4 (second series), hits give low values 1.05 | S. cerevisiae deletion strains, locus YNL322C, strain KRE1, hits give low values 1.01 | S. cerevisiae deletion strains, locus YNR030W, strain Alg12, hits give low values 1.02 | S. cerevisiae deletion strains, locus YOL006C, strain TOP1, hits give low values 1.04 | S. cerevisiae deletion strains, locus YPL055C, strain LGE1, hits give low values 0.984 | S. cerevisiae deletion strains, locus YPL241C, strain CIN2, hits give low values 1.01 | S. cerevisiae deletion strains, locus YPR135W, strain CTF4, hits give low values 1.08 | S. cerevisiae strains, strain wild type, hits give low values 1.01

Source: PubChem BioAssay AID1159580 (chemical genetic matrix, 2015)
